We go through 13 compounds from PubChem BioAssay (NCATS).

The assay is described as follows: qHTS profiling of the MIPE4 collection as inhibitors of Plasmodium falciparum (DD2) proliferation (Rep 2) (AID 743346). Conditions: P. falciparum Dd2 in erythrocytes, SYBR Green DNA, 72 h; at 28.5 µM unless noted. In a few lines: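 Parasite DNA was quantified by SYBR Green I fluorescence (ex 485, em 535 nm) after overnight lysis in saponin/Triton buffer at room temperature. Cultures at 0.3% parasitemia and 2.5% hematocrit were first exposed to compound for 72 h at 37 C; signals were normalised to artemisinin (0.29 uM) and vehicle wells.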
`O=C(O)CCCCCC(=O)NN=C1CCCC1`: the parasite growth, % of control (lower = inhibition) was 194%.

For the compound `CC(C)(C)[N+]([O-])=Cc1ccc(S(=O)(=O)O)cc1S(=O)(=O)O`, the parasite growth, % of control (lower = inhibition) was 85.8%.

As to `C[C@@]12C[C@@]3(O)O[C@@H](O1)[C@]1(COC(=O)c4ccccc4)[C@@H]3C[C@@]12O[C@@H]1O[C@H](CO)[C@@H](O)[C@H](O)[C@@H]1O`, the parasite growth, % of control (lower = inhibition) worked out at 141%.

`Cc1cncc2cccc(S(=O)(=O)N3CCCN(C(=O)CN)C[C@@H]3C)c12`: the parasite growth, % of control (lower = inhibition) is 51%.

As for `O=C(O)C=Cc1ccc(Cn2ccnc2)cc1`, the parasite growth, % of control (lower = inhibition) came to 96.2%.

For the compound `O=C(CN1C(=O)C2(CCCC2)NC[C@H]1c1cc(F)cc(F)c1)Nc1ccc2c(c1)C[C@@]1(C2)C(=O)Nc2ncccc21`, the parasite growth, % of control (lower = inhibition) stood at 26.1%.

As to `CCN1CCN(C(=O)N[C@H](C(=O)N[C@@H]2C(=O)N3C(C(=O)O)=C(CSc4nnnn4C)CS[C@@H]23)c2ccc(O)cc2)C(=O)C1=O`, the parasite growth, % of control (lower = inhibition) is 57.9% [at 9.64 µM].

Take `Cc1ccc(-n2[nH]c(C)c(N=Nc3cccc(-c4cccc(C(=O)O)c4)c3O)c2=O)cc1C`: the parasite growth, % of control (lower = inhibition) was found to be 72.1%.

For the compound `NC(=NCCCCCCN=C(N)N=C(N)Nc1ccc(Cl)cc1)N=C(N)Nc1ccc(Cl)cc1`, the parasite growth, % of control (lower = inhibition) was 22%.

On to `C=C(C)[C@@H]1CC[C@]2(C)CC[C@]3(C)[C@H](CC[C@@H]4[C@@]5(C)CC[C@H](O)C(C)(C)[C@H]5CC[C@]43C)[C@@H]12`, for which the parasite growth, % of control (lower = inhibition) stood at 73.8%.

For `O=C1NC(O)CCN1[C@@H]1O[C@H](CO)[C@H](O)[C@H]1O` (stereo partly drawn), the parasite growth, % of control (lower = inhibition) is 109%.

For `NS(=O)(=O)OC[C@@H]1C[C@@H](n2ccc3c(N[C@H]4CCc5ccccc54)ncnc32)C[C@H]1O`, the parasite growth, % of control (lower = inhibition) came to 46.9%.

Turning to `Cc1cc(-c2nnc3n2CCCCC3)c(C)n1-c1ccccc1`, the parasite growth, % of control (lower = inhibition) was 26.6%.
